Reference: PubChem BioAssay (Tox21)
Inconclusive results are not listed. Activity calls are given as the source filed them. Unless noted, the call rests on the fitted dose curve.

Assays:
[1] = Nuclear factor erythroid 2-related factor 2/antioxidant responsive element (Nrf2/ARE) small molecule agonists: qHTS cell viability counter screen in human keratinocytes (AID 1919968; active means well fitted curve in the direction sought with a large enough effect in the repeat runs; an effect the other way counts as inactive or inconclusive; further: nearly all actives have a fitted effect of over 55% in size)
Outline: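 HaCaT ARE reporter line, 1,500 cells/well; 5 h settle, 37 C/5% CO2; cpd in DMSO pinned; 23 h exposure; CellTiter-Fluor, 1 h; fluorescence.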

[2] = Nuclear factor erythroid 2-related factor 2/antioxidant responsive element (Nrf2/ARE) small molecule agonists: luciferase reporter gene qHTS assay in human keratinocytes (AID 1919969); further: nearly all actives have a fitted effect of over 35% in size
[3] = target: Gonadotropin-releasing hormone receptor (Homo sapiens) (UniProt P30968); test: Human gonadotropin-releasing hormone receptor (GnRHR) small molecule agonists, calcium flux assay in GnRHR-HEK293 cells (AID 1920063); further: nearly all actives have a fitted effect of over 35% in size
Chain of Gonadotropin-releasing hormone receptor (Homo sapiens) (P30968 whole entry, looked up): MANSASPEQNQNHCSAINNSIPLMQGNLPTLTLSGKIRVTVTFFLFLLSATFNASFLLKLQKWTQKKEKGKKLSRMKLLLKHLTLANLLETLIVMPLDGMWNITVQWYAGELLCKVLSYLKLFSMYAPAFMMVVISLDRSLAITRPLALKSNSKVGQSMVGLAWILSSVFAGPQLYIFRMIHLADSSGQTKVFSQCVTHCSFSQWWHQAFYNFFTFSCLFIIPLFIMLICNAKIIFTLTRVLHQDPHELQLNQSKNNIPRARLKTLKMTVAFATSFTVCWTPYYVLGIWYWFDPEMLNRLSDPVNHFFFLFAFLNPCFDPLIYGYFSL
Outline: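 GnRHR-HEK293, 1500 cells/well, 18 h 37 C/5% CO2; Ca dye 1 h 37 C; cpd pinned (DMSO), agonist mode; kinetic FL 480/540, 3 min, 1 s reads; 15 conc, n=3.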

[4] = target: KiSS-1 receptor (Homo sapiens) (UniProt Q969F8); test: Human kisspeptin (KISS1R) small molecule agonists, calcium flux assay in KISS1R-HEK293 cells (AID 1920064; active means well fitted curve in the direction sought with a large enough effect in the repeat runs; an effect the other way counts as inactive or inconclusive)
Chain of KiSS-1 receptor (Homo sapiens) (Q969F8 whole entry, looked up): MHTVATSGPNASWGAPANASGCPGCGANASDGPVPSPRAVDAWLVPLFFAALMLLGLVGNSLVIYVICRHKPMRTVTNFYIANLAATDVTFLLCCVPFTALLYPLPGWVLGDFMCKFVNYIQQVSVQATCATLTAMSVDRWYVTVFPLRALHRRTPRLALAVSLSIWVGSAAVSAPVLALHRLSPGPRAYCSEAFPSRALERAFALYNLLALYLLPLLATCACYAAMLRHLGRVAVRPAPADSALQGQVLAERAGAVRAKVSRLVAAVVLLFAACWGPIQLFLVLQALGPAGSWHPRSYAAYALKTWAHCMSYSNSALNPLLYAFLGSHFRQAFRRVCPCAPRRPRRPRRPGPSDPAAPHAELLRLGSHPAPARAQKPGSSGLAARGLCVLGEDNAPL
Outline: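 Stable human KISS1R HEK293 line; 18 h plating, 37 C/5% CO2; calcium dye 1 h 37 C; compound pin transfer; kinetic fluorescence Ex/Em 480/540, 3 min.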

[5] = G protein-coupled receptor (GPCR) small molecule agonists, calcium flux assay: HEK293 wild type cell line counter screen (AID 1920065)
Outline: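 Kinetic fluorescence at Ex/Em 480/540, recorded every second over 3 min, served as the read-out after compound addition. Each compound was tested at 15 concentrations in triplicate on cells pre-loaded with calcium dye for 1 h.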

[6] = p53 small molecule agonists, cell-based qHTS assay with rat liver microsomes (AID 1963578)
Outline: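 p53RE-bla cells were exposed to compounds together with rat liver microsomes (0.5 mg/mL final) and NADPH (0.5 mg/mL final) for 16 h at 37 C, then read by LiveBLAzer beta-lactamase fluorescence after 2 h at room temperature.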

[7] = p53 small molecule agonists, cell-based qHTS assay with human liver microsomes: qHTS cell viability counter screen (AID 1963579); further: nearly all actives have a fitted effect of over 45% in size
Outline: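 p53RE-bla cells (4,000/well) were pre-incubated 5 h at 37 C, then given compounds in DMSO plus human liver microsomes (0.5 mg/mL final) and NADPH (0.5 mg/mL final) for 16 h at 37 C. Viability was read by CellTiter-Glo luminescence.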

[8] = p53 small molecule agonists, cell-based qHTS assay with rat liver microsomes: qHTS cell viability counter screen (AID 1963580); further: nearly all actives have a fitted effect of over 45% in size
Outline: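 Viability is assessed in parallel with the p53 reporter read: HCT-116 p53RE-bla cells receive compounds plus rat microsomes and NADPH (0.5 mg/mL final apiece), incubate 16 h at 37 C, and then CellTiter-Glo luminescence is recorded.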

[9] = p53 small molecule agonists, cell-based qHTS assay: qHTS cell viability counter screen (AID 1963581); further: nearly all actives have a fitted effect of over 45% in size
Outline: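 HCT-116 p53RE-bla cells, 4,000/well, plated 5 h before compound pin transfer; 16 h at 37 C; bla substrate 2 h RT; then CellTiter-Glo, 30 min RT, luminescence.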

[10] = p53 small molecule agonists, cell-based qHTS assay (AID 1963582; active means well fitted activation curve with a large enough effect in the signal ratio in the repeat runs, not every such curve was filed as active; the % refers to the signal ratio)
Outline: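 Reporter line: p53RE-bla. Pre-incubation 5 h, 37 C, 5% CO2; compound (DMSO, pin tool) 16 h, 37 C; B/G FRET substrate 2 h RT; fluorescence intensity read.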

[11] = target: D(2) dopamine receptor (Homo sapiens) (UniProt P14416); test: Dopamine D2 receptor (DRD2) small molecule agonists, cell-based qHTS assay (AID 1963594); further: nearly all actives have a fitted effect of over 35% in size
Chain of D(2) dopamine receptor (Homo sapiens) (P14416 whole entry, looked up): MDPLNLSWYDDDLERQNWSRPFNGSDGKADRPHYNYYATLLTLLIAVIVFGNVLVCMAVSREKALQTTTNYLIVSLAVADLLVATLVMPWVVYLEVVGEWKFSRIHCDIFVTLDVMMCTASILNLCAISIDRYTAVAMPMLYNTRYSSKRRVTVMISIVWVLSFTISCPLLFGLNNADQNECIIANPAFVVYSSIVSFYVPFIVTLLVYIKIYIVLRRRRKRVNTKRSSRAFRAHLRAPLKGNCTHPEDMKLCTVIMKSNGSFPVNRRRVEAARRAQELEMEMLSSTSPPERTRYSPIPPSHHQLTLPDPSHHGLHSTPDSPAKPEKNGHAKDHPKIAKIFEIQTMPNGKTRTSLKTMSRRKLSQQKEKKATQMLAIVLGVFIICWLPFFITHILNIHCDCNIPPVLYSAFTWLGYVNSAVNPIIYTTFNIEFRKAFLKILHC
Outline: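 HEK293 cells stably expressing human DRD2, pre-treated with PDE inhibitor Ro20-1724 (0.1 mM final) and compound 10 min at room temperature, then stimulated with NKH477 (200nM […]) for 30 min. cAMP read by HTRF (665/620 nm).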

[12] = target: D(2) dopamine receptor (Homo sapiens) (UniProt P14416); test: Dopamine D2 receptor (DRD2) small molecule antagonists, cell-based qHTS assay (AID 1963595; active means well fitted inhibition curve with a large enough effect in the signal ratio in the repeat runs, with a control signal flat; the % refers to the signal ratio)
Outline: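 Human DRD2 antagonist qHTS measuring cAMP by HTRF. The cells are exposed to compound for 10 min, then to NKH477 (200 nM) and quinpirole (12 nM) for 30 min at RT, with Ro20-1724 (0.1 mM) present throughout.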

[13] = target: 5-hydroxytryptamine receptor 2A (Homo sapiens) (UniProt P28223); test: 5-hydroxytryptamine receptor 2A (HTR2A) small molecule antagonists, cell-based qHTS assay (AID 1963586); further: nearly all actives have a fitted effect of over 45% in size
Chain of 5-hydroxytryptamine receptor 2A (Homo sapiens) (P28223 whole entry, looked up): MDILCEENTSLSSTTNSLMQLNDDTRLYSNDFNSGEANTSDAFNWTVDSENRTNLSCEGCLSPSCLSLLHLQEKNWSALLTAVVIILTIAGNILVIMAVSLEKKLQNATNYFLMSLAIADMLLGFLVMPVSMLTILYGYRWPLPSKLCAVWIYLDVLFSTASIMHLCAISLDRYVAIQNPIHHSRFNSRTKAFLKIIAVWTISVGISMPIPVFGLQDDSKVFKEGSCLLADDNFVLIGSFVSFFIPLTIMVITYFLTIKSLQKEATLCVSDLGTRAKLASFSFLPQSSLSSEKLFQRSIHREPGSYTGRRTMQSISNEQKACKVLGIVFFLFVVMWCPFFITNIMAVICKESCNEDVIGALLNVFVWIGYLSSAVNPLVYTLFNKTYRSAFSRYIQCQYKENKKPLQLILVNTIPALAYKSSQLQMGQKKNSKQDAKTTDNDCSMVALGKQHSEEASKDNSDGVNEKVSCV
Outline: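 Antagonist-mode intracellular calcium assay: DOI (4 nM) added after 5 min compound pre-incubation at room temperature to dye-loaded HTR2A-CHO cells. Fluorescence followed for 3 min, sampled every second.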

[14] = target: 5-hydroxytryptamine receptor 2A (Homo sapiens) (UniProt P28223); test: 5-hydroxytryptamine receptor 2A (HTR2A) small molecule agonists, cell-based qHTS assay (AID 1963587); further: nearly all actives have a fitted effect of over 30% in size
Outline: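 CHO cells stably expressing human HTR2A, plated 18 h, loaded with calcium dye 1 h at 37 C. Agonist mode: compounds added and intracellular calcium fluorescence recorded kinetically for 2 min at 1 sec intervals.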

[15] = target: Muscarinic acetylcholine receptor M1 (Homo sapiens) (UniProt P11229); test: Cholinergic receptor muscarinic 1 (CHRM1) small molecule agonists, cell-based qHTS assay (AID 1963589); further: nearly all actives have a fitted effect of over 35% in size
Chain of Muscarinic acetylcholine receptor M1 (Homo sapiens) (P11229 whole entry, looked up): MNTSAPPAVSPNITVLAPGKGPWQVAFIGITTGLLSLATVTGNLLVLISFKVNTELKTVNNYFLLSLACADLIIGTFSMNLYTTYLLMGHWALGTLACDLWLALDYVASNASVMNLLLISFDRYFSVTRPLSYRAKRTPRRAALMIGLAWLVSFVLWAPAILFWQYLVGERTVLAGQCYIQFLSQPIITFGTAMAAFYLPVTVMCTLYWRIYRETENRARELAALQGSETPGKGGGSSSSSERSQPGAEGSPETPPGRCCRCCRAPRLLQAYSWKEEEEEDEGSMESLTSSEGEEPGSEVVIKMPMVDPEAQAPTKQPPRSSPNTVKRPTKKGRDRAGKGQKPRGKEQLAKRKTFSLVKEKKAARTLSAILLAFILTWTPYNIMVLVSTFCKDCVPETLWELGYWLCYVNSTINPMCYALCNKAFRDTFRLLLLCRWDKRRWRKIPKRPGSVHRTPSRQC
Outline: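 Human M1 in stable CHO line; 18 h plating, 1 h dye load 37 C; cpd added (agonist mode); Ca2+ fluorescence kinetic read, 1 s intervals; 15 conc, 3 runs.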

[16] = cAMP Responsive Elements (CRE) small molecule agonists, cell-based qHTS assay (AID 1963590)
Outline: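 HEK 293T CRE-bla, 2,000 cells/well, 18 h preincubation 37 C/5% CO2; cpds (DMSO) pinned, 3 h; LiveBLAzer B/G FRET substrate, 2 h RT.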

[17] = cAMP Responsive Elements (CRE) small molecule antagonists, cell-based qHTS assay (AID 1963591; active means well fitted inhibition curve with a large enough effect in the signal ratio in the repeat runs, not every such curve was filed as active; the % refers to the signal ratio)
Outline: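 Beta-lactamase reporter read by FRET substrate (LiveBLAzer B/G) after 2 h at room temperature. CRE-bla HEK293T cells had received compound plus 0.25 uM (final) NKH477 for 3 h at 37 °C.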

[18] = target: Beta-2 adrenergic receptor (Homo sapiens) (UniProt P07550); test: Adrenergic beta2 receptor (ADRB2) small molecule antagonists, cell-based qHTS assay (AID 1963592); further: series mostly up to about 92 µM; nearly all actives have a fitted effect of over 50% in size
Chain of Beta-2 adrenergic receptor (Homo sapiens) (P07550 whole entry, looked up): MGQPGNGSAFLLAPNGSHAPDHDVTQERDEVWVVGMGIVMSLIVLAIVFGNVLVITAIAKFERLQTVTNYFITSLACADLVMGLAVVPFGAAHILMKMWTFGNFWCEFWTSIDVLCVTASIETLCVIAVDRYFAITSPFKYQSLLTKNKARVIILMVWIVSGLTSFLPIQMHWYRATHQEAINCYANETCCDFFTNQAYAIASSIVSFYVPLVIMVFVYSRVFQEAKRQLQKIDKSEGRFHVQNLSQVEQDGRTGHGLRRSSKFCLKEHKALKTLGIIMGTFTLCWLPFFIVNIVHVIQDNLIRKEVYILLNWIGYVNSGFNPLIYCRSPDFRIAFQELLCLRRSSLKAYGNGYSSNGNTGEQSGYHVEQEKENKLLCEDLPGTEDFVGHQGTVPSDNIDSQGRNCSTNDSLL
Outline: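 Cells (CHO, stable ADRB2 overexpression) incubated 18-20hr at 37C; compounds added from DMSO; agonist mix (1nM isoproterenol, 100uM IBMX, 25uM Ro-20-1724) added; 0.5hr RT; d2-cAMP and anti-cAMP-cryptate added; 1hr RT; 665/615 nm read.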

[19] = target: Muscarinic acetylcholine receptor M1 (Homo sapiens) (UniProt P11229); test: Cholinergic receptor muscarinic 1 (CHRM1) small molecule antagonists, cell-based qHTS assay (AID 1963588); further: nearly all actives have a fitted effect of over 40% in size
Outline: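 CHRM1-CHO calcium-flux assay, antagonist mode. Cells were seeded 18 h, dye-loaded 1 h at 37 C and given compound for 5 min at RT, then acetylcholine was added at 50nM. FDSS fluorescence was read 3 min; 15 concentrations, three runs.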

Measured: Potency

NC1CCN(c2nc3c(cc2F)c(=O)c(C(=O)O)cn3-c2ccc(F)cc2F)C1 (centres undefined)
not listed: [13] | [14] | [15] | [16] | [17] | [18] | [19]
inactive: all other assays above

CCN(CC)c1cccc(C)c1
not listed: [8] | [19]
inactive: all other assays above

CCCCCC#CC(=O)OC
not listed: [6]
inactive: all other assays above

NS(=O)(=O)c1cc(C(=O)O)cc(N2CCCC2)c1Oc1ccccc1
not listed: [9]
inactive: all other assays above

CC(N)C12CC3CC(CC(C3)C1)C2 (centres undefined)
not listed: [8] | [13] | [14] | [15] | [19]
inactive: all other assays above

CC1(C)CC(O)CC(C)(C)N1
not listed: [9]
inactive: all other assays above

NC1[C@H]2CN(c3nc4c(cc3F)c(=O)c(C(=O)O)cn4-c3ccc(F)cc3F)C[C@@H]12 (some centres undefined)
not listed: [10] | [13] | [14] | [15] | [16] | [17] | [19]
inactive: all other assays above

CSc1cnc(C)cn1
not listed: [9]
inactive: all other assays above

CC(C)(C)C(=O)O
not listed: [8] | [13]
inactive: all other assays above

OCC(CO)(CO)COCC(CO)(CO)CO
not listed: [6]
inactive: all other assays above

CCCCCCCC(=O)OCC
not listed: [7] | [8] | [12] | [18]
inactive: all other assays above

Nc1ccn([C@@H]2O[C@H](CO)[C@@H](O)C2(F)F)c(=O)n1
not listed: [9] | [10] | [11] | [13] | [14] | [15] | [18] | [19]
inactive: all other assays above

CCCCCCCCCCCCCCCC(=O)OC[C@H](O)[C@H]1OC(=O)C(O)=C1O
not listed: [8] | [9] | [10] | [14]
inactive: all other assays above

CCCC(C)C=O (centres undefined)
not listed: [8]
inactive: all other assays above

COCC(=O)Nc1c(I)c(C(=O)NCC(O)CO)c(I)c(C(=O)N(C)CC(O)CO)c1I (centres undefined)
not listed: [7]
inactive: all other assays above
